IL-1B inflam inh – blocks inflammasome-driven IL-1 beta release | THP-1 LPS/ATP IL-1B secretion, AlphaLISA, 16 h; stronger effect = lower value | activity change, % at 57.5 µM | 360,000 compounds, 4.7% hits; in the data active = activity change below about -50%; inconclusive = mostly about -30% to -49%
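Secreted IL-1B measured by AlphaLISA bead assay after 16 h compound exposure of THP-1 cells; compounds (final up to 57.5 uM) added 1 h before LPS (250 ng/mL) and ATP (1.25 mM) stimulation; lower signal means less secretion.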
TGFb SMAD3 inh – TGF-b pathway inhibition; HepG2 CAGA-GFP TGF-b/SMAD3 reporter, GFP fluorescence, 18 h; TGF-beta stimulated, 500 pg/mL final; 410,000 compounds, 1.2% hits; AID 588855; Potency, µM (top dose mostly 46.1 µM), usual class: inhibitors; note: nearly all actives have a fitted effect of over 65% in size
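HEPG2 CAGA-GFP, 1000 cells/well; 2 h settle, 37 C; cpd via pin tool; TGF-b 500 pg/mL final; 18 h, 37 C; GFP imaging ex488/em500-530; %Activity normalised to -TGF-b and +DMSO controls; CRC fit, curve class.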
TDP1 cell CPT – growth inhibition of DT40 Tdp1-/-;hTDP1 cells with camptothecin (screen for TDP1 inhibitors) | Potency, µM (highest dose often 46.2 µM), actives largely listed as inhibitors | 420,000 compounds, 12% hits | chicken DT40 Tdp1-/-;hTDP1 cells + 20 nM CPT, ATP luminescence, 48 h | AID 686979; note: nearly all actives have a fitted effect of over 55% in size
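Cell growth measured by CellTiter-Glo luminescence after a minimum 48 h, 37 C compound exposure with 20 nM CPT in Tdp1-knockout DT40 cells stably expressing hTDP1, seeded 400/well; qHTS titration format.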
DT40 TDP1 no CPT – qHTS for Inhibitors of human tyrosyl-DNA phosphodiesterase 1 (TDP1): qHTS in cells in absence of CPT. DT40 Tdp1-/- hTDP1 cells, no CPT, ATP luminescence, 48 h. Potency, µM (top dose mostly 46.2 µM), most hits filed as inhibitors. 420,000 compounds, 15% hits; note: nearly all actives have a fitted effect of over 55% in size
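Seeded 400 DT40-hTDP1 cells/well (vehicle DMSO, no 20 nM CPT); pinned compounds; ≥48 hr at 37 °C; CellTiter-Glo luminescence as viability measure.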
TDP1 block – blocks human tyrosyl-DNA phosphodiesterase 1. recombinant TDP1, AlphaScreen DNA substrate cleavage. Potency, µM (titrated, usually from 130 µM), usual class: inhibitors. 350,000 compounds, 0.28% hits; note: nearly all actives have a fitted effect of over 40% in size
Target sequence (Q9NUW8 whole entry, looked up): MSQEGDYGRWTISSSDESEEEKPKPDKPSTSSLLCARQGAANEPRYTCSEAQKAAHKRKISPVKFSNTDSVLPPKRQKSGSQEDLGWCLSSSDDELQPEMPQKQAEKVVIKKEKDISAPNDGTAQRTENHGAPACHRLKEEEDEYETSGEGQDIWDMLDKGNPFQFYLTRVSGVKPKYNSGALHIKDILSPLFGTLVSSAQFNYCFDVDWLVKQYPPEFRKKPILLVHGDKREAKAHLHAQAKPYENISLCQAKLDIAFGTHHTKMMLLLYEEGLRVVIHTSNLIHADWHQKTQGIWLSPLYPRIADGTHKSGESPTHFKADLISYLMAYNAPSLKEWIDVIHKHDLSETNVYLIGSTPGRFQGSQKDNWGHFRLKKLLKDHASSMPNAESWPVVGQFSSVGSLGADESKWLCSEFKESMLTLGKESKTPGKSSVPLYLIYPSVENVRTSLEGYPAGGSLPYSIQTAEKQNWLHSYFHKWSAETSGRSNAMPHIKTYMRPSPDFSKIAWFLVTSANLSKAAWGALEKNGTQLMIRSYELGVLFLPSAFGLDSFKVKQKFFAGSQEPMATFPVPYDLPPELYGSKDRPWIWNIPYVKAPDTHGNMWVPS
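E. coli-derived human Tdp1, 1 nM final. Cpd preinc 15 min RT; substrate 15 nM final, 5 min RT; AS bead mix 10 ug/ml final, 10 min RT. Signal loss = tyrosine-FITC cleavage. No-enzyme wells = max signal.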
HepG2 tox – kills HepG2 cells in TGF-b inhibitor counter-screen. 410,000 compounds, 0.76% hits. AID 588856. Potency, µM (top dose mostly 46.1 µM), actives largely listed as cytotoxic. HepG2 CAGA-GFP viability, ATP luminescence, 18 h
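CellTiter-Glo luminescence gave cytotoxicity after 18 hours at 37 degrees C. The cells were HepG2 CAGA-GFP in 1% FBS DMEM, stimulated with 500 pg/mL TGF-beta after compound addition. %Activity was normalised to no-cell wells (complete cell-killing) and DMSO (no toxicity), and curves were fitted and classified.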
Each line names hits and unclear results; the compound was inactive in the other large screens. Most compounds without a hit are left out; they make up all but 18% or so of the library. Unless noted, calls come from the whole dose curve; as a rule, active = well fitted curve in the direction sought with a large enough effect; inconclusive = small, poorly fitted or top-dose-only effect, or another doubt; inactive = no such curve, though single readings can be large; an effect the other way counts as inactive or inconclusive.

CCC1(CC)NC(=O)N(CC(=O)OCC(=O)c2ccccc2OC)C1=O	none (no result: TDP1 block)
O=C(CCSc1nc(-c2ccco2)cc(C(F)(F)F)n1)N1CCN(c2ccccn2)CC1	IL-1B inflam inh inconclusive, TDP1 cell CPT inconclusive, DT40 TDP1 no CPT 16µM
CCNc1ccc(Br)cc(C(=O)/C=C/c2ccc(Cl)cc2Cl)c1=O	IL-1B inflam inh -98, TDP1 cell CPT 10µM, DT40 TDP1 no CPT 9.2µM
COC(=O)C1Cc2c([nH]c3ccccc23)CN1C(C)=O (configuration not stated)	none (no result: TDP1 block)
O=C(CN1C(=O)c2ccccc2S1(=O)=O)Nc1ncc(Cl)cc1Cl	none
CCOC(=O)C1CCCN(CCC(=O)Nc2cc(OC)ccc2OC)C1 (configuration not stated)	none (no result: TDP1 block)
Cc1cccc(NC(=O)c2ccc3c(c2)OCCO3)c1	DT40 TDP1 no CPT inconclusive
N=C1/C(=C\c2ccc(Br)o2)C(=O)N=C2SC(CC(=O)N3CCCCC3)=NN12	TDP1 cell CPT 6.5µM, DT40 TDP1 no CPT 7.3µM
CCc1ccccc1Nc1nn2c(=O)c3ccc(C(=O)NCc4ccccc4OC)cc3nc2s1	TDP1 cell CPT 12µM, DT40 TDP1 no CPT inconclusive (no result: IL-1B inflam inh)
COc1ccc(C(C)=O)cc1CS(=O)(=O)CC(=O)NCCc1c[nH]c2ccccc12	none
OCC1(Cc2ccc(F)cc2F)CCCN(CCCc2ccccc2)C1 (configuration not stated)	IL-1B inflam inh -55, TDP1 cell CPT inconclusive, DT40 TDP1 no CPT 15µM (no result: TDP1 block)
CN(C)CCCN(C(=O)c1ccco1)c1nc(-c2ccc(Cl)cc2)cs1	IL-1B inflam inh -54, TGFb SMAD3 inh inconclusive, TDP1 cell CPT inconclusive, DT40 TDP1 no CPT inconclusive (no result: TDP1 block)
Cc1ccc(S(=O)(=O)N2CCN(C(=O)CC(C)n3nc(C)c(Cl)c3C)CC2)cc1C (configuration not stated)	TGFb SMAD3 inh inconclusive, TDP1 cell CPT inconclusive
c1ccc(-c2cn3ccccc3n2)cc1	none (no result: TDP1 block)
C/C=C(/C)C(=O)O[C@H]1C[C@@]2(C)O[C@H]2[C@@H](OC(C)=O)C2(C)CC[C@@](O)(C(C)C)C12 (some centres not stated)	none (no result: IL-1B inflam inh, TGFb SMAD3 inh, TDP1 cell CPT, DT40 TDP1 no CPT, HepG2 tox)
CCCCNC(=O)C1CCCN(S(=O)(=O)CCC)C1 (configuration not stated)	none (no result: IL-1B inflam inh)
COC(=O)c1cn(NC(=O)c2cnccn2)c(=O)c2ccccc12	TDP1 cell CPT 7.3µM, DT40 TDP1 no CPT 7.3µM
CN1C(=O)C(CC#N)(C2(CC#N)C(=O)N(C)c3ccccc32)c2ccccc21 (configuration not stated)	none (no result: TDP1 block)
CCOc1cc(C2c3c(-c4ccccc4O)n[nH]c3C(=O)N2Cc2cccnc2)ccc1O (configuration not stated)	none (no result: IL-1B inflam inh)
CN(Cc1ccccc1)C(=O)c1ccc(NC(=O)Cc2cccc(NC(=O)C3CCN(C(=O)C4CCCCC4)CC3)c2)cc1	TGFb SMAD3 inh inconclusive, TDP1 cell CPT inconclusive, DT40 TDP1 no CPT inconclusive
COC(=O)CC1(C(=O)OC)Oc2ccc(Br)cc2C(=O)N1c1ccc(Br)cc1Cl (configuration not stated)	TGFb SMAD3 inh inconclusive, TDP1 cell CPT 5.8µM, DT40 TDP1 no CPT 4.1µM
COCc1nnc(NC(=O)CSCc2ccccc2)s1	none
CCN(CC)CCOC(=O)c1ccc(NC(=O)c2nn(-c3ccc(C)cc3)c(=O)c3c2c2ccccc2n3C)cc1	TGFb SMAD3 inh 4.5µM, TDP1 cell CPT 1.2µM, DT40 TDP1 no CPT 0.58µM, HepG2 tox 3.5µM (no result: IL-1B inflam inh)
C/C=C(\C)C(=O)NCCN1C2=NC[C@@H](Cc3ccccc3)N2C[C@@H]1Cc1ccc(OC)cc1	TGFb SMAD3 inh inconclusive (no result: TDP1 block)
CC1(C(=O)NS(=O)(=O)C2CC2)CCCN(C(=O)c2ccc(F)c(Cl)c2)C1 (configuration not stated)	TDP1 cell CPT 5.8µM, DT40 TDP1 no CPT 5.2µM (no result: TDP1 block)
Cc1ccc(CNC(=O)c2c(O)nc3ccccn3c2=O)cc1	TDP1 cell CPT inconclusive, DT40 TDP1 no CPT 29µM (no result: IL-1B inflam inh)
O=C(/C=C/c1ccc(-c2ccccc2[N+](=O)[O-])o1)c1ccccc1	IL-1B inflam inh -67, TGFb SMAD3 inh inconclusive, TDP1 cell CPT inconclusive, DT40 TDP1 no CPT 23µM
Cc1cccc(Cn2c(COc3ccc(Cl)cc3)nc3ccccc32)c1	TGFb SMAD3 inh inconclusive, TDP1 cell CPT 23µM, DT40 TDP1 no CPT 16µM (no result: IL-1B inflam inh, TDP1 block)
CCOC(=O)N1CCN(c2cc(N3CCN(CC)CC3)c(F)cc2[N+](=O)[O-])CC1C (configuration not stated)	IL-1B inflam inh inconclusive, TDP1 cell CPT 20.6µM, DT40 TDP1 no CPT inconclusive
Cc1ccc(C(=O)c2cc([N+](=O)[O-])ccc2N2CC(C)OC(C)C2)cc1 (configuration not stated)	TDP1 cell CPT 5.8µM, DT40 TDP1 no CPT 3.3µM
CC(C)(C)c1ccccc1NC(=S)NC1CCCCC1	TDP1 cell CPT inconclusive, DT40 TDP1 no CPT 18.4µM
Brc1ccc(CSc2ncn[nH]2)cc1	none
O=C(Cn1c(=O)n(Cc2ccc(C(=O)NCc3ccccc3Cl)cc2)c(=O)c2ccccc21)Nc1ccc(F)c(Cl)c1	TGFb SMAD3 inh inconclusive (no result: IL-1B inflam inh)
CCc1cccc(NC(=O)CSc2ncccc2C(=O)Oc2ccccc2Cl)c1	TGFb SMAD3 inh inconclusive (no result: IL-1B inflam inh)
O=C1CN(C(=O)CSc2nc3ccccc3c(=O)n2Cc2ccc(F)cc2)c2ccccc2N1	IL-1B inflam inh -71, DT40 TDP1 no CPT inconclusive
Cc1ccc(C)c(N(C)C(=O)COc2cc(=O)n(C)c3ccccc23)c1	TGFb SMAD3 inh inconclusive, TDP1 cell CPT inconclusive, DT40 TDP1 no CPT inconclusive
COc1ccc(S(=O)(=O)n2nc(C)c(S(=O)(=O)N3CCCCC3)c2C)cc1	none (no result: IL-1B inflam inh)
C/C(=N\Nc1nc(C(C)(C)C)cs1)c1ccc(O)cc1	DT40 TDP1 no CPT 18µM
O=C(Oc1cccc2cccnc12)c1ccc2c(c1)OCCO2	TGFb SMAD3 inh inconclusive, TDP1 cell CPT 0.65µM, DT40 TDP1 no CPT 1µM
CCOc1ccc(-c2cc(C(=O)N/N=C(\C)c3cccnc3)c3ccccc3n2)c(OCC)c1	TDP1 cell CPT 15µM, DT40 TDP1 no CPT inconclusive
CC(C)c1ccc(N(CC(=O)N/N=C/c2ccc(OC3CSC3)cc2)S(=O)(=O)c2ccccc2)cc1	TDP1 cell CPT 23.1µM, DT40 TDP1 no CPT inconclusive

Source: PubChem
